Experiment [1] can be described thus: Cell Viability - BJ (AID 421; calls by dose curve;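 note: potency is the fitted concentration of half-maximal effect; cells exposed to compound for 40 hours at 37 °C before readout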). The settings on record: BJ fibroblast viability, qHTS. An outline of the steps: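 Normal human BJ foreskin fibroblasts, 1500/well in complete medium, treated 40 hr at 37 °C. Cellular ATP by CellTiter-Glo luminescence; normalized to DMSO and 100 uM tamoxifen, AC50 from Hill fit.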
(Quantitative high-throughput screening tests each substance at several concentrations.)

A short description of experiment [2]: Cell Viability - HepG2 (AID 433; calls by dose curve;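 note: potency is the fitted concentration of half-maximal effect; potency for ATP loss meaning cytotoxicity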). The settings on record: qHTS. An outline of the steps:
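Cytotoxicity read as ATP loss (CellTiter-Glo luminescence) after 40 hr compound exposure of HepG2, 1500 cells/well, 37 °C. AC50 by Hill equation; 0% set by DMSO, 100% inhibition by 100 uM tamoxifen.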

A short description of experiment [3]: Cell Viability - MRC5 (AID 434; calls by dose curve;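 note: potency is the fitted concentration of half-maximal effect; cells exposed to compound for 40 hours at 37 °C; potency reflects cytotoxicity seen as loss of intracellular ATP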). The settings on record: MRC5 lung fibroblast viability, qHTS. An outline of the steps:
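Decrease in intracellular ATP, quantified by luciferase light output, reflects compound toxicity toward MRC5 cells exposed for 40 hr in complete culture medium. Concentration-response curves, scaled between DMSO and 100 uM tamoxifen, gave AC50 values.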

Experiment [4] is described as follows: Cell Viability - HUV-EC-C (AID 542). Note: % is set by controls: 0 for no effect and ±100 for the full control effect; nearly all actives have a fitted effect of over 35% in size. The essentials: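 Concentration-dependent ATP loss in HUV-EC-C cells is the measure. Exposure lasts 40 hr at 37 °C; luminescence follows CellTiter-Glo addition, and Hill fits give AC50.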
Experiment [5] can be described thus: Cellular Toxicity (caspase-3) Jurkat (AID 655).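 Note: cells exposed to compound for 16 h at 37 °C before reading.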 The note with it: Jurkat caspase-3 activation, luminescence; caspase-3 activation: at 92.2 µM (top of the series), DMSO = 0%, tamoxifen = 100%. An outline of the steps: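 Luminescent Caspase-Glo 3/7 read-out (20 min, room temperature) after 16 h compound treatment at 37 C of 5000 Jurkat cells per well. AC50 derived by Hill-equation fitting, scaled between DMSO basal and 100 uM tamoxifen stimulation.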

Experiment [6] is described as follows: Cellular Toxicity (caspase-3) H-4-II-E (AID 663).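 Note: cells exposed to compound for 16 hr before readout.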 The note with it: Potency: caspase-3 activation. An outline of the steps:
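Caspase 3/7 activation measured in H-4-II-E cells in complete culture medium after 16 hr treatment at 37 °C, using luciferase-coupled substrate readout; AC50 values come from Hill-equation fits of normalized concentration-response data.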

In experiment [7] the target is Cytochrome P450 3A4 (Homo sapiens) (UniProt P08684). Put plainly: qHTS Assay for Inhibitors and Substrates of Cytochrome P450 3A4 (AID 884). Note: % is set by controls: 0 for no effect and ±100 for the full control effect; nearly all actives have a fitted effect of over 50% in size. The essentials:
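Luminescent readout of luciferin produced by CYP3A4 (20 nM) dealkylation of Luciferin-PPXE, 25 uM (its KM). NADPH-driven reaction ran 60 min at RT after 10 min compound preincubation; data scaled to 57 uM ketoconazole as 100% inhibition.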

Experiment [8] can be described thus: MultiTox-Fluor Cytotoxicity Assay - LYMP1-001 - Dead Cells (AID 946).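 Note: 0% = DMSO and 100% = tetraoctylammonium bromide.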 The essentials:
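LYMP1-001 lymphoblastoid cells (2500/well) treated 16 h at 37 C. Dead-cell protease cleavage of bis-AAF-R110 read at Ex/Em 485/520. Normalized to DMSO and 15 uM tetraoctylammonium bromide; AC50 from Hill fits.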

Experiment [9] is described as follows: Cell Viability - LYMP1-002 - Assay at 16 hr (AID 948).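 Note: 0% = DMSO alone and full effect = 92 µM tetraoctylammonium bromide.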 The essentials: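 ATP luminescence (CellTiter-Glo) was measured after 16 hr compound exposure at 37 C of 2500 lymphoblastoid LYMP1-002 cells per well. Concentration-response curves were fitted with the Hill equation to give AC50.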
Experiment [10] in a line: MultiTox-Fluor Cytotoxicity Assay - LYMP1-002 - Live Cells (AID 955). Note: % is set by controls: 0 for no effect and ±100 for the full control effect. An outline of the steps: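 In this qHTS viability format, lymphoblastoid cells (LYMP1-002, human) received compound for 16 hr at 37 C. Fluorogenic GF-AFC cleavage by viable cells was detected at 405/510 nm after 1 h at room temperature.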
A short description of experiment [11]: MultiTox-Fluor Cytotoxicity Assay - LYMP1-002 - Dead Cells (AID 960).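 Note: 0% = DMSO and 100% = tetraoctylammonium bromide; nearly all actives have a fitted effect of over 60% in size.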 An outline of the steps: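 Concentration-dependent increases in membrane-leaked protease activity are quantified in LYMP1-002 cells after 16 hr treatment; values are normalized against DMSO and tetraoctylammonium bromide (15 uM) controls and AC50 derived by Hill modeling.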
The nature of experiment [12]: MultiTox-Fluor Cytotoxicity Assay - LYMP1-003 - Dead Cells (AID 961).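 Note: 0% = DMSO and 100% = tetraoctylammonium bromide; nearly all actives have a fitted effect of over 70% in size.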 The essentials:
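LYMP1-003 human lymphoblastoid cells (2500/well) exposed to compound 16 h at 37 C in complete medium; dead-cell protease read with bis-AAF-R110 fluorescence (Ex/Em 485/520) after 60 min at room temperature. Normalized to DMSO and 15 uM tetraoctylammonium bromide; AC50 from Hill fit.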

The nature of experiment [13]: MultiTox-Fluor Cytotoxicity Assay - LYMP1-003 - Live Cells (AID 962).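 Note: 0% = DMSO only and full loss = 92 µM tetraoctylammonium bromide; cytotoxic hits lower the live-cell protease signal.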 The essentials:
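Human lymphoblastoid line LYMP1-003 in complete culture medium, treated 16 hr with titrated compounds. Viable cells quantified via cell-permeant GF-AFC substrate fluorescence; AC50 derived by Hill fitting.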

A short description of experiment [14]: Cell Viability - LYMP2-018 (AID 985).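 Note: compound exposure lasted 24 hr at 37 °C; plate controls were DMSO only for no effect and tetraoctylammonium bromide at 92 µM for full effect; nearly all actives have a fitted effect of over 50% in size.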 The essentials: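 In this qHTS viability assay, cells are treated for 24 hr and cellular ATP is quantified by luciferase-based luminescence, with tetraoctylammonium bromide as positive control.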
The nature of experiment [15]: Cell Viability - LYMP1-002 - Assay at 24 hr (AID 993). Note: % is set by controls: 0 for no effect and ±100 for the full control effect. The essentials:
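Viability was judged from intracellular ATP using a luciferase read-out, following a 24-hour compound incubation at 37 C of lymphoblastoid cells seeded at 2500 per well. Concentration-response data were fitted to the Hill equation for AC50.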

A short description of experiment [16]: qHTS assay for small molecule antagonists of retinoid X receptor alpha signaling (AID 588546; active = well fitted inhibition curve with a large enough effect in the signal ratio, with a control signal flat, not every such curve was filed as active; the % refers to the signal ratio;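 note: cells stimulated with 9-cis-retinoic acid as agonist; % is set by controls: 0 for no effect and ±100 for the full control effect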). The note with it: HEK293T RXRa-UAS-bla, beta-lactamase ratio, antagonist mode; measured here: W530 green channel, cytotoxicity proxy. An outline of the steps: (§1)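 Beta-lactamase reporter inhibition, read as CCF4 fluorescence ratio (ex 405, em 460/530 nm) after 2 h at RT. HEK293T UAS-bla cells, 2500/well, were stimulated with 9-cis-RA at 500 or 100 nM final alongside test compound for 18 h at 37 C.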

Experiment [17] has as its target Retinoic acid receptor RXR-alpha (Homo sapiens) (UniProt P19793). The description is as above. The note with it: HEK293T RXRa-UAS-bla, beta-lactamase ratio, antagonist mode. An outline of the steps: as §1
A short description of experiment [18]: qHTS assay for small molecule disruptors of the mitochondrial membrane potential - 5 hr assay (AID 651755; calls by dose curve; note: % is set by controls: 0 for no effect and ±100 for the full control effect; nearly all actives have a fitted effect of over 40% in size). The essentials:
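Seed HepG2 overnight, add compound, incubate 5 hr at 37C and 5% CO2, stain 30 min with Mito-MPS, then measure monomer (490/535 nm) and aggregate (540/590 nm) fluorescence.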

A short description of experiment [19]: qHTS assay for cell viability of HEK293 cells (AID 743288). Note: % is set by controls: 0 for no effect and ±100 for the full control effect; nearly all actives have a fitted effect of over 50% in size. The note with it: ATP luminescence (CellTiter-Glo), 18 h; max response: stronger effect = lower value. The essentials: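 Readout is luciferase-coupled ATP content (CellTiter-Glo luminescence, 30 min room temperature) as a measure of metabolically competent cells. Parental HEK293 cells were plated 5 h or more before compound addition, then treated 18 h at 37 C.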

Experiment [20] can be described thus: Cellular Toxicity (caspase-3) NIH 3T3 (AID 666).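 Note: caspase signal read after 16 h compound exposure.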 The essentials: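 Activity: caspase-3/7 induction, NIH 3T3 cells, 16 hr treatment at 37°C, luminescent Caspase-Glo detection; AC50 via Hill equation.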

Here are results for five compounds from PubChem BioAssay (NCATS).

Several values for one entry are separate records, joined by “and”; a condition that tells them apart may be missing. Equal entries are not always repeated. Records with an inconclusive call do not appear. Activity calls are given as the source filed them. Unless noted, calls come from the whole dose curve; as a rule, active = well fitted curve in the direction sought with a large enough effect; inconclusive = small, poorly fitted or top-dose-only effect, or another doubt; inactive = no such curve, though single readings can be large; an effect the other way counts as inactive or inconclusive.

Sequence of Cytochrome P450 3A4 (Homo sapiens) (P08684 whole entry, looked up): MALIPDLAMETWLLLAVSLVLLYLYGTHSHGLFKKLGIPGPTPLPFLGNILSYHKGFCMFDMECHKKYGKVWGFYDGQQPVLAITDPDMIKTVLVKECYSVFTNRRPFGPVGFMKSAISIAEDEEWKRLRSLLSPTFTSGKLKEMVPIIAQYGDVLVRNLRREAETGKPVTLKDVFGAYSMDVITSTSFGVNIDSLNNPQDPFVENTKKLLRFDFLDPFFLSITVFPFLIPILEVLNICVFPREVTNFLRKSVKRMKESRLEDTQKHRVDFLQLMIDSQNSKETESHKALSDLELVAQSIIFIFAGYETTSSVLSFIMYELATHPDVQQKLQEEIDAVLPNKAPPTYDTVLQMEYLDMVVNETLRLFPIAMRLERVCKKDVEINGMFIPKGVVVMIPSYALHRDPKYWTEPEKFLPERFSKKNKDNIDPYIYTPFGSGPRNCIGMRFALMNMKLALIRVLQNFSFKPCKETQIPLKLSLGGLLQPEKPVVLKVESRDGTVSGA
Sequence of Retinoic acid receptor RXR-alpha (Homo sapiens) (P19793 whole entry, looked up): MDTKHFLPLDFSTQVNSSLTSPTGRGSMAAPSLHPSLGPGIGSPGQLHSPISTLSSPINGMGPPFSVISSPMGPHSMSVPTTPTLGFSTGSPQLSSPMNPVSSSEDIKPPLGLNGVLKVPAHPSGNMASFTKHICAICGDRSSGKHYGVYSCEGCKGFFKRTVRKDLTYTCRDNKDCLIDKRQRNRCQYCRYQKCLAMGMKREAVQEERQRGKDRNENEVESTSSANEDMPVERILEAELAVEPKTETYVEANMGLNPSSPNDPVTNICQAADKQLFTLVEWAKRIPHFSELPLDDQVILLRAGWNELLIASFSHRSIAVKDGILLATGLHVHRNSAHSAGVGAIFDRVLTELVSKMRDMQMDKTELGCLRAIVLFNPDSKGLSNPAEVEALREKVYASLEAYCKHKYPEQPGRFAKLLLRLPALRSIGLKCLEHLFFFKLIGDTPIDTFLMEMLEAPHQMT

For `CC(/C=C/C=C(C)/C=C/C(=O)O)=C\C=C\C=C(C)\C=C\C=C(C)\C=C\C(=O)O`, the Potency in [1], in [2] and in experiment [3] was > 92 µM (inactive) throughout. Further, the Potency result in experiment [4], in experiment [5], in experiment [6], in experiment [7], in experiment [8] and in experiment [9] was “inactive” in each case. In addition, the Potency entry in experiment [11], in [12], in [13], in [14], in experiment [15] and in experiment [18] was “inactive” each time. The compound was classed as inactive in [10]. Also, the max response was -20% in experiment [16], 16.8% (inactive) in experiment [17] and -0.748% (inactive) in [19].
For `Brc1cc(Oc2cc(Br)c(Br)c(Br)c2Br)c(Br)c(Br)c1Br`, the Potency in experiment [1], in experiment [2] and in [3] was > 92 µM (inactive) in each case. In addition, the Potency result in [4], in experiment [5], in [6], in experiment [7], in experiment [8] and in [9] was “inactive” in each case. Moreover, the Potency result in [11], in [12], in experiment [13], in experiment [14], in experiment [15] and in [18] was “inactive” throughout. Also, the compound was called inactive in [20] and in experiment [10]. For the same compound, the max response is 11.5% and 5.63% in experiment [16]; 8.94% (inactive) and -3.66% (inactive) in [17]; -20.8% (inactive) and -10.9% (inactive) in experiment [19].
In the case of `O=[N+]([O-])c1ccccc1Nc1ccccc1`, the Potency in experiment [1], in experiment [2] and in experiment [3] was > 92 µM (inactive) each time. Moreover, the Potency result in experiment [4], in experiment [5], in experiment [6], in experiment [7], in experiment [8] and in [9] was “inactive” each time. In addition, the Potency entry in experiment [11], in [12], in experiment [13], in experiment [14], in [15] and in experiment [18] was “inactive” each time. Further, the result in [20] and in [10] was inactive. The max response was -9.17% in experiment [16], 0.845% (inactive) in experiment [17] and -4.25% (inactive) in [19].
`CCc1ccc(C(c2ccc(CC)cc2)C(Cl)Cl)cc1`: the Potency in experiment [1], in experiment [2] and in experiment [3] was > 92 µM (inactive) throughout. The Potency result in [4], in experiment [5], in [6], in experiment [7], in experiment [8] and in experiment [9] was “inactive” each time. Besides, the Potency entry in experiment [11], in [12], in experiment [13], in experiment [14], in experiment [15] and in experiment [18] was “inactive” each time. The compound was called inactive in experiment [20] and in experiment [10]. For the same compound, the figures for the max response in experiment [16], in [17] and in experiment [19] were -4.78%, -8.97% (inactive) and -18.5% (inactive), respectively.
As for `C[Si](C)(C)Cl`, the Potency in experiment [1], in [2] and in experiment [3] was > 92 µM (inactive) in each case. For the same compound, the Potency entry in experiment [4], in experiment [5], in [6], in experiment [7], in experiment [8] and in experiment [9] was “inactive” throughout. Moreover, the Potency entry in [11], in experiment [12], in experiment [13], in [14], in experiment [15] and in [18] was “inactive” each time. The call in [20] and in experiment [10] was inactive. Moreover, the max response is 3.42% in experiment [16], 16.7% (inactive) in experiment [17] and -4.36% (inactive) in experiment [19].
